The values below come from PubChem BioAssay AID594 (National Center for Advancing Translational Sciences (NCATS), 2007).

The structures appear in SMILES notation. Screen size: about 59,000 compounds; about 30 (0.05%) were called active. Cut-off read from the data, not from the text of the source: active = max dye-equivalent concentration above about 11 nM; inconclusive = between about 1.1 nM and that limit; inactive = weaker than that. This excerpt belongs to a sample that is enriched for actives.

The experiment in a line: qHTS Assay for Spectroscopic Profiling in Rhodamine Spectral Region. Particulars: Rhodamine-region fluorescence, 547/598 nm, Tris buffer; active compounds read high. From the text:
NIH Molecular Libraries Screening Centers Network [MLSCN] NIH Chemical Genomics Center [NCGC] […] Occasionally, the artifactual effect may originate from the compound#s own spectral or other biophysical properties which generally tend to track its assay concentration. Pre-screening/profiling the library with respect to the compounds# spectral properties should help one exclude false positives early on. While the most informative fluorescent profiling data set is obtained by performing a full excitation and emission scan of each well by using a monochromator-based plate reader, such an approach is practical only on a very limited scale as scanning each well requires long time. An alternative approach, applied here, is to perform plate reader scans using selected excitation and emission wavelength pairs to generate a multidimensional relational database that correlates compound concentration and the respective relative fluorescence intensity at a given wavelength set. A standard curve of rhodamine present on each plate as six-point concentration series, was used to compute a normalized fluorescence response, termed dye-equivalent concentration, for each compound at each concentration.
NCGC Assay Protocol Summary: Buffer: 100 mM Tris buffer, pH 8.0 Dye standard plate: The wells in columns 1 through 4 of a Kalypsys polypropylene 1536-well compound plate were filled with standard solutions of fluorophore corresponding to the spectral region of interest. Solutions of rhodamine were placed in the following wells: E1, F1: 3 mM, E2, F2: 300 uM, E3, F3: 30 uM, E4, F4: zero (DMSO), G1, H1: 3 uM, G2, H2: […], G3, H3: 300 nM, G4, H4: zero (DMSO). Assay Steps: Six uL of buffer were dispensed to 1536-well Greiner black plates. Compounds and dye standards (23 nL) were transferred via Kalypsys PinTool. The plates were incubated for 15 min at room temperature, and then read on ViewLux (Perkin-Elmer) High-throughput CCD imager using 547 nm and 598 nm excitation and emission filter set. Keywords: NIH Roadmap, MLSCN, MLI, MLSMR, qHTS, NCGC, Rhodamine , Fluorescent Profiling.
Regarding `CCOC(=O)c1sc(=S)n2c1[nH]c(=O)c1ccc(C(=O)OC)cc12`, the max dye-equivalent concentration result was “inactive”.

In the case of `Cn1c(=O)cc(OCCCC(=O)N2CCN(Cc3ccc4c(c3)OCO4)CC2)c2ccccc21`, the max dye-equivalent concentration entry was “inactive”. Turning to `CN(CC(=O)NC1CCCCC1)S(=O)(=O)c1ccc(Br)s1`, the max dye-equivalent concentration entry was “inactive”. In the case of `Cc1ccc(SCc2cc(=O)[nH]c(N3CCCCC3)n2)cc1` it was “inactive”; in that of `CCOC(=O)N1CCN(C(=O)c2cc3c(ccc4ccccc43)oc2=O)CC1`, “inactive”; in that of `COc1ccc(Cl)cc1S(=O)(=O)N1CCN(CC(=O)C(C)(C)C)CC1`, “inactive”. On to `O=C(c1cnccn1)N1CCC2(CCCN(Cc3ccccc3)C2)CC1`, for which the max dye-equivalent concentration result was “inactive”. Regarding `O=C(Nc1c(-c2ccccc2)nc2c(Br)cc(Br)cn12)c1ccco1`, the max dye-equivalent concentration entry was “inactive”. As for `Cc1cccc(OCc2nnc(SCc3nc4cc(C(F)(F)F)ccc4c(=O)[nH]3)o2)c1`, the max dye-equivalent concentration result is “inactive”. For the molecule `CCOc1ccc(CN(Cc2ccco2)C(c2cccs2)c2nnnn2C(C)(C)C)cc1` (stereo unspecified), the max dye-equivalent concentration entry is “inactive”. On to `O=S(=O)(NCc1cccnc1)c1ccc(Br)s1`, for which the max dye-equivalent concentration entry is “inactive”. In the case of `CC(C)OC(=O)C(C#N)c1nc2ccccc2nc1N1CCN(Cc2ccccc2)CC1` (stereo unspecified), the max dye-equivalent concentration entry was “inactive”. As to `Cc1ccc2nc(CC(=O)c3ccc4ccccc4c3)c(=O)[nH]c2c1`, the max dye-equivalent concentration result was “inactive”. As to `O=C(c1cc(C(F)(F)F)cc(C(F)(F)F)c1)N1CCC2(CCCN(c3ccccn3)C2)CC1`, the max dye-equivalent concentration result was “inactive”. Turning to `CC1CCCC(NC(=O)CN2CCN(Cc3ccc(Cl)cc3)C2=O)C1C` (stereo unspecified), the max dye-equivalent concentration entry was “inactive”. In the case of `COc1ccc(Cl)cc1S(=O)(=O)Nc1cccc(C(=O)O)c1`, the max dye-equivalent concentration entry was “inactive”. Consider `Cc1ccc(C)c(NC(=O)C2CCCN2C(=O)OC(C)(C)C)c1` (stereo unspecified), for which the max dye-equivalent concentration entry is “inactive”. In the case of `O=C(CSc1nc2cc3c(cc2c(=O)n1CCC1=CCCCC1)OCO3)NCc1ccco1`, the max dye-equivalent concentration result is “inactive”. With `CNC(=O)c1cc2c(ccc3ccccc32)oc1=N`, the max dye-equivalent concentration entry was “inactive”.

As to `CCc1ccccc1NC(=O)CSc1nnc([C@@H](NC(=O)OC(C)(C)C)C(C)C)o1`, the max dye-equivalent concentration entry was “inactive”. In the case of `O=c1[nH]c(-c2cccs2)nc2ccccc12`, the max dye-equivalent concentration result was “inactive”. The result for `Cc1oc(-c2cccc(Cl)c2)[n+]([O-])c1C` reads “inactive”. The result for `COc1ccc(S(=O)(=O)NC2(C(F)(F)F)N=C3SCCN3C2=O)cc1` (stereo unspecified) reads “inactive”; that for `Cc1cc(=O)cc(C)[nH]1`, “inactive”; that for `CCCCc1nccn1CCn1ccnc1CCCC`, “inactive”. Turning to `Cc1cccc(N2CCN(C(=O)C3CCN(S(=O)(=O)c4cnc[nH]4)CC3)CC2)c1C`, the max dye-equivalent concentration entry is “inactive”. In the case of `CCOC(=O)N1CCN(S(=O)(=O)c2cc(Br)cc3c2N(C(=O)C2CC2)CC3)CC1`, the max dye-equivalent concentration entry was “inactive”. As to `Brc1ccc(Nc2c3c(nc4ncnn24)CCC3)cc1`, the max dye-equivalent concentration result is “inactive”.

Consider `Cc1nc2cc(-c3ccc(F)cc3)nn2c(N2CCOCC2)c1C`, for which the max dye-equivalent concentration entry is “inactive”. As to `CCOC(=O)CSc1nncc2ccc(OC)c(OC)c12`, the max dye-equivalent concentration entry was “inactive”. The result for `CC(=O)O[C@]1(C(C)=O)CC[C@@H]2[C@@H]3C=C(C)C4=CC(=O)CC[C@@]4(C)[C@H]3CC[C@]21C` reads “inactive”; that for `Cn1c(=O)c2c(ncn2CC(=O)N2CCN(c3ccccc3)CC2)n(C)c1=O`, “inactive”. As to `Cn1c(=O)c2c(nc(N3CCCCCC3)n2CC(O)COc2ccc(Cl)cc2)n(C)c1=O` (stereo unspecified), the max dye-equivalent concentration entry is “inactive”. Consider `O=c1c(-c2ccc(F)cc2)nc2cnc(N3CCOCC3)nc2n1-c1ccccc1`, for which the max dye-equivalent concentration entry was “inactive”. With `COCCNC(=O)CSc1nc2c(n1-c1ccccc1)CCCC2`, the max dye-equivalent concentration entry was “inactive”. Turning to `C[C@H](NC(=O)OC(C)(C)C)c1nnc(SCC(=O)Nc2ccc(Br)cc2)o1`, the max dye-equivalent concentration entry was “inactive”. `CCN(CCCNC(=O)C1CCN(S(=O)(=O)c2cnc[nH]2)CC1)c1ccccc1`: the max dye-equivalent concentration entry is “inactive”.

On to `COc1ccc2[nH]c3cc4c(=O)c5cc(OC)ccc5[nH]c4cc3c(=O)c2c1`, for which the max dye-equivalent concentration entry was “inactive”.

Take `O=C(CN1CCN(S(=O)(=O)/C=C/c2ccccc2)CC1)NC(=O)NCc1ccco1`: the max dye-equivalent concentration entry is “inactive”. As for `CCOc1ccc(NCCC(=O)c2ccc3c(c2)OCO3)cc1`, the max dye-equivalent concentration result is “inactive”.

Regarding `O=C(CCn1c(=O)oc2ccccc21)Nc1ccon1`, the max dye-equivalent concentration entry was “inactive”. The result for `CCOC(=O)c1c(C)c(C(=O)NCCc2ccc(S(N)(=O)=O)cc2)c(C)n1CC` reads “inactive”; that for `CCN1CCN(C(=O)c2ccccc2N(C)S(=O)(=O)c2ccc(C)cc2)CC1`, “inactive”. In the case of `Cc1ccccc1NC(=O)c1cc(S(=O)(=O)N2CCOCC2)cs1`, the max dye-equivalent concentration result was “inactive”. For `COc1ccc(CC(=O)Nc2nc3n(n2)C(c2ccccc2)CC(=O)N3)cc1OC` (stereo unspecified), the max dye-equivalent concentration entry is “inactive”. Regarding `O=C(CSc1nnc(-c2ccc(NS(=O)(=O)c3ccccc3)cc2)o1)NCC1CCCO1` (stereo unspecified), the max dye-equivalent concentration result is “inactive”.

Turning to `O=C(CNS(=O)(=O)c1cccc(C(F)(F)F)c1)Nc1ccccc1F`, the max dye-equivalent concentration entry is “inactive”.

For `CCOC(=O)COc1ccc(Cl)cc1C1NC(=O)NC(C)=C1C(C)=O` (stereo unspecified), the max dye-equivalent concentration entry was “inactive”. The result for `O=C(OCC(O)C(O)COC(=O)c1ccccc1)c1ccccc1` (stereo unspecified) reads “inactive”. With `COc1ccc(-c2cc3ccc(OCc4nn[nH]n4)cc3oc2=O)cc1`, the max dye-equivalent concentration entry is “inactive”. Regarding `S=c1[nH]nc(SCc2ccccc2Cl)c2[nH]cnc12`, the max dye-equivalent concentration entry was “inactive”. With `Cc1cccc(N=C2NC(=O)CS2)c1C`, the max dye-equivalent concentration entry is “inactive”.

Take `COc1ccc(C2C(C(=O)N3CCN(c4ccc(OC)cc4)CC3)c3ccccc3C(=O)N2C)cc1` (stereo unspecified): the max dye-equivalent concentration entry is “inactive”. As for `Cc1ccccc1N1CC(c2nc3ccccc3[nH]2)CC1=O` (stereo unspecified), the max dye-equivalent concentration entry is “inactive”.

Take `CC(=O)c1ccc(-n2nnnc2SCC(=O)N2CCN(C(=O)c3ccco3)CC2)cc1`: the max dye-equivalent concentration entry was “inactive”.

For the molecule `CCOC(=O)c1sc(NC(=O)CSc2nnc(-c3ccco3)o2)c(C(=O)OCC)c1C`, the max dye-equivalent concentration result was “inactive”. In the case of `COc1ccc(CCNC(=O)c2cc3sccc3n2C)cc1OC` it was “inactive”.

Take `COCCn1c(=O)c(C)nc2cnc(N(C)C)nc21`: the max dye-equivalent concentration result is “inactive”.

Regarding `Cc1ccc(CC2CC(=O)N(c3ccc4c(c3)OCCO4)C2=O)cc1` (stereo unspecified), the max dye-equivalent concentration entry was “inactive”. In the case of `COc1cc(OC)c(C(=O)Nc2ccc(N(C)C)cc2)cc1OC` it was “inactive”; in that of `COc1ccc(CNC(=O)c2c(C)cc(=O)oc2C)cc1OC`, “inactive”; in that of `CCOC(=O)C1=C(CNC2CCCCC2)NC(=O)NC1c1cc(C)ccc1C` (stereo unspecified), “inactive”. In the case of `COCCOC(=O)C1=C(C)Nc2nc(C)nn2C1c1ccccc1` (stereo unspecified), the max dye-equivalent concentration result was “inactive”. Turning to `Cc1ccc(Cn2nnc3c(=O)n(CC(=O)N4CCCCC4)cnc32)cc1`, the max dye-equivalent concentration entry is “inactive”. In the case of `Cc1ccc2c(c1)c1ncn(CCC3=CCCCC3)c(=O)c1n2C`, the max dye-equivalent concentration entry was “inactive”. For `CCOCCN(C=O)c1cccc(OC)c1`, the max dye-equivalent concentration entry is “inactive”. With `Cc1ccc2nc(NCCCNC(=O)c3cnccn3)c(C#N)cc2c1`, the max dye-equivalent concentration entry is “inactive”. On to `O=C(NCc1ccccc1)C1C(=O)N(Cc2ccccc2)C(=O)C1C1(O)CCCC1` (stereo unspecified), for which the max dye-equivalent concentration entry is “inactive”. `O=C(COc1ccc(F)cc1)N(CC1=CCS(=O)(=O)C1)c1ccccc1`: the max dye-equivalent concentration entry was “inactive”. With `CC1(C)Cc2c(C#N)c(SCc3nc4ccccc4[nH]3)nc(N3CCOCC3)c2CO1`, the max dye-equivalent concentration result was “inactive”. In the case of `Nc1nc(N)c2[nH]c(CNc3ccc(C(=O)O)cc3)nc2n1` it was “inactive”; in that of `COc1ccc(S(=O)(=O)N2CCCC2)c(C)c1C`, “inactive”. For the molecule `Cc1ccsc1C(C(=O)NC1CCCCC1)N(C(=O)Cc1cccs1)C1CC1` (stereo unspecified), the max dye-equivalent concentration result is “inactive”. In the case of `CCCC1CC(C)(C(=O)Cn2[nH]c(=O)ccc2=O)OC1=O` (stereo unspecified), the max dye-equivalent concentration entry is “inactive”. In the case of `CC(=O)NC(Cc1ccc(F)cc1)C(=O)O` (stereo unspecified), the max dye-equivalent concentration result was “inactive”. On to `CC1C=CCC2C(=O)N(c3cccc(C(=O)N4CCCCCC4)c3)C(=O)C12` (stereo unspecified), for which the max dye-equivalent concentration entry is “inactive”.

For the molecule `CCNc1ncc2ncc(=O)n(Cc3cccc(OC)c3)c2n1`, the max dye-equivalent concentration entry was “inactive”. On to `c1ccc2c(CNn3cnnc3)cccc2c1`, for which the max dye-equivalent concentration result was “inactive”. For the molecule `CN(C)CCCNc1c2c(c(C#N)c3nc4ccccc4n13)CCC2`, the max dye-equivalent concentration result was “inactive”. Regarding `CCC(=O)Nc1sc(C(=O)N2CCCCC2)c(C)c1C#N`, the max dye-equivalent concentration entry is “inactive”.

On to `Cc1[nH]c(N)nc(=S)c1CCCNc1ccccc1`, for which the max dye-equivalent concentration result was “inactive”.

In the case of `CN(c1ccccc1)c1ccc(/C=c2\s/c(=C(/C#N)C(=O)C(C)(C)C)n(Cc3ccco3)c2=O)cc1`, the max dye-equivalent concentration is 36 nM (active). The result for `O=S(=O)(c1ccc(Sc2nnc3ccccn23)nc1)N1CCOCC1` reads “inactive”; that for `CC1CC(c2ccccc2)n2nc(NC(=O)c3cccs3)nc2N1` (stereo unspecified), “inactive”; that for `Cc1ccc(NC(=O)Cn2nc(C)c3ccccc3c2=O)c(C)c1`, “inactive”. Turning to `O=C(CN1CCN(c2ccccn2)CC1)NCc1cccs1`, the max dye-equivalent concentration result was “inactive”. As to `CCC(c1nnnn1Cc1ccccc1)N(Cc1cc2cc(OC)ccc2[nH]c1=O)CC1CCCO1` (stereo unspecified), the max dye-equivalent concentration result was “inactive”. The result for `CCNc1nc(N)nc(Oc2ccc(OCC)nn2)n1` reads “inactive”; that for `COCCNC(=O)CN(C(=O)CCC(=O)Nc1cc(C)on1)c1ccc(C)cc1C`, “inactive”; that for `CCN(CC)CCNC(=O)C1c2ccccc2C(=O)N(C)C1c1cn(C)c2ccccc12` (stereo unspecified), “inactive”. On to `CC(=O)OCc1cc2cc(C)ccc2[nH]c1=O`, for which the max dye-equivalent concentration result was “inactive”.
